Columns and labels:
Experiment in all cases: PBM binding z-score (relative to random genomic background probes); higher = stronger binding; sequences stand for … in GC…GCGATTGACAGCGTAGAATGAAGG
[1] = tested on: FXR:RXRa (NR concentration 270 nM, RXRa partner concentration 90 nM)
Procedure, shortened: (§1)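 Antibodies against each partner of ligand-free nuclear receptor dimers (one per run) detected binding on custom Agilent 4×180K protein-binding microarrays after 1 h incubation. The double-stranded probes had 34-nt variable regions carrying direct-repeat seeds, single-nucleotide variants, half-site ablations and random human genomic background sequences. Binding z-scores, from regression-normalized fluorescence, use the random background probes as reference.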

[2] = tested on: LXRa:RXRa (NR concentration 270 nM, RXRa partner concentration 90 nM)
Procedure, shortened: as §1

[3] = tested on: LXRa homodimer (NR concentration 270 nM)
Procedure, shortened: as §1

[4] = tested on: LXRb:RXRa (NR concentration 270 nM, RXRa partner concentration 90 nM)
Procedure, shortened: as §1

[5] = tested on: LXRb homodimer (NR concentration 270 nM)
Procedure, shortened: as §1

[6] = tested on: PPARa:RXRa (NR concentration 270 nM, RXRa partner concentration 90 nM)
Procedure, shortened: as §1

[7] = tested on: PPARg:RXRa (NR concentration 180 nM, RXRa partner concentration 90 nM)
Procedure, shortened: as §1

[8] = tested on: PPARg:RXRa 270nM:90nM, anti-RXR (NR concentration 270 nM, RXRa partner concentration 90 nM)
Procedure, shortened: as §1

[9] = tested on: PPARg:RXRa 30nM:10nM, anti-RXR (NR concentration 30 nM, RXRa partner concentration 10 nM)
Procedure, shortened: as §1

[10] = tested on: PPARg:RXRa 90nM:30nM, anti-RXR (NR concentration 90 nM, RXRa partner concentration 30 nM)
Procedure, shortened: as §1

[11] = tested on: PPARg:RXRa DBDmut IVT, anti-RXR (DBD mutation: RXRa K156A/R161A, NR concentration 270 nM, RXRa partner concentration 90 nM)
Procedure, shortened: as §1

[12] = tested on: PPARg:RXRa IVT, anti-PPARg (NR concentration 270 nM, RXRa partner concentration 90 nM)
Procedure, shortened: as §1

[13] = tested on: PPARg DBDmut:RXRa IVT, anti-PPARg (DBD mutation: PPARg1 K132A/R137A, NR concentration 270 nM, RXRa partner concentration 90 nM)
Procedure, shortened: as §1

[14] = tested on: PPARg DBDmut IVT, anti-PPARg (DBD mutation: PPARg1 K132A/R137A, NR concentration 270 nM)
Procedure, shortened: as §1

[15] = tested on: PPARg homodimer (NR concentration 180 nM)
Procedure, shortened: as §1

[16] = tested on: PXR:RXRa (NR concentration 270 nM, RXRa partner concentration 90 nM)
Procedure, shortened: as §1

[17] = tested on: PXR homodimer (NR concentration 270 nM)
Procedure, shortened: as §1

[18] = tested on: RARa:RXR (NR concentration 270 nM, RXRa partner concentration 90 nM)
Procedure, shortened: as §1

[19] = tested on: RARa homodimer (NR concentration 270 nM)
Procedure, shortened: as §1

[20] = tested on: RARb:RXRa (NR concentration 270 nM, RXRa partner concentration 90 nM)
Procedure, shortened: as §1

Sequence	PBM binding z-score [1]	PBM binding z-score [2]	PBM binding z-score [3]	PBM binding z-score [4]	PBM binding z-score [5]	PBM binding z-score [6]	PBM binding z-score [7]	PBM binding z-score [8]	PBM binding z-score [9]	PBM binding z-score [10]	PBM binding z-score [11]	PBM binding z-score [12]	PBM binding z-score [13]	PBM binding z-score [14]	PBM binding z-score [15]	PBM binding z-score [16]	PBM binding z-score [17]	PBM binding z-score [18]	PBM binding z-score [19]	PBM binding z-score [20]
GGAACGTGGGCAAAGTTGATAGCATCTGTCGACG	-0.58	-0.566	-0.508	-0.667	-0.939	0.742	1.45	3.26	0.952	2.7	-0.0354	0.169	-0.243	-0.6	0.0888	-0.428	-0.473	-0.469	-0.252	0.113
ATCGAAAGGGCGACGAGGTGAGTATACACCGTTT	0.314	0.222	-0.247	0.0783	-0.352	0.902	0.873	0.152	0.164	-0.136	-0.129	0.9	0.582	0.302	0.304	0.264	0.172	0.542	0.176	1.74
GCATATAGGTAATAGAAGGTGAAAGTCCGATTGT	0.555	1.95	0.235	0.582	-0.597	1.78	1.24	1.35	0.321	0.9	3.98	3.21	0.445	0.104	0.675	0.246	0.153	0.961	0.689	0.402
GCAGACAGGTGAAAGGCAGGTAACTCAGGGTGGC	0.0647	0.0817	-0.103	-0.00398	-0.276	0.899	0.826	0.901	-0.278	0.391	0.331	0.821	-0.179	-1.25	0.447	-0.081	-0.0558	0.332	0.233	0.812
TCATATTGGTAAACAGGTGAAAGTCCGTAAGTTA	1.17	0.929	0.49	1.15	0.247	1.66	0.821	2.67	4.04	3.3	2.2	1.5	0.411	1.32	1.25	1.03	0.511	1.35	1.38	0.73
TAGCCTAGGCCATTGGGCCAGTATAGTACGCATC	-0.681	-0.881	-0.612	-0.883	-1.27	-1.09	0.237	-0.512	-0.597	-0.438	-0.378	0.553	-1.56	-0.875	-1.33	-0.947	-0.712	-0.936	-0.489	0.356
CGAACTAGGTCAATGACAGTGAATCTCCGCACGC	3.48	2.25	0.283	1.56	-0.147	4.35	6.92	5.8	2.99	5.2	7.95	7.88	1.44	0.0144	1.11	1.01	0.0387	1.71	0.201	3.68
CCTAGCAGGCCAGTGTCACTCAAGCATTTCGCTT	-0.361	-0.253	-0.614	-0.187	-0.597	-0.0659	-0.338	-0.0615	-0.773	-0.752	1.35	0.117	-1.21	-1.52	-0.723	-0.407	-0.826	-0.184	-0.658	0.286
TCTAGCAGGGCAGAGGGTCACTCAAGAGGTACGG	1.06	1.06	-0.469	1.04	-0.996	2.51	2.06	3.48	2.03	3.63	1.26	1.9	-0.31	-0.497	1.22	1.7	-0.546	2.42	-0.749	2.61
AAGACAGGGTCACTAGGCCAGAGTAGGTACGAAT	5.99	3.14	-0.215	3.25	-0.368	5.62	7.53	6.21	2.71	5.21	3.14	5.06	0.632	0.999	1.27	2.89	0.212	4.16	-0.193	4.21
CCACGGAGGACAGAAGGTCAGAGCTGTCCGCTTT	1.39	1.72	-0.0316	1.33	-0.786	2.11	0.277	0.736	-0.771	0.384	0.376	0.519	-0.839	-1.85	0.926	1.56	-0.17	2.2	-0.0117	3.21
CTGACTGGGGCATAAGGTTACCATAAGCCAGCCC	0.671	2.05	0.0158	1.61	-0.345	2.69	3.2	3.99	2.16	3.9	4.6	4.79	0.707	-0.07	1.02	0.767	-0.461	1.62	-0.242	1.94
TCTGGTAGATCAACAGGAGGTTAAGAAAGATCGA	0.3	1.04	0.187	0.782	-0.582	1.24	-0.00962	1.19	2.17	1.82	0.912	0.0177	0.166	-0.137	0.335	0.736	-0.172	1.06	-0.145	0.269
CAAACTAGGTCAAAGGTCGAAGTCGAGCCAACCA	7.06	5.62	1.41	4.93	0.909	7.28	13.9	11.2	14.3	13.6	8.87	9.27	5.32	3.95	3.95	5.77	0.27	8.46	0.524	4.71
AGAGTGAGGTTAAGATCAGGGAAACAGAATACAT	2.54	2.17	0.665	2.44	1.09	3.15	1.43	2.13	0.952	1.36	0.514	1.39	0.929	0.933	1.63	1.62	1.51	2.02	1.55	2.38
GCAGACAGGTGAAACGCAGGTGACTCAGGGTGGC	0.0191	0.00841	-0.506	-0.401	-1.12	1.18	0.635	0.413	-0.264	-0.0702	0.661	1.27	-0.57	-0.659	-0.182	0.074	-0.467	0.675	-0.193	1.01
TATACAGGGTCAAAGGCCAGAGCACGAATGTCGA	6.57	6.15	1.83	4.68	2.53	5.83	7.89	7.51	5.16	7.77	2.75	4.99	1.39	1.27	1.83	4.17	0.0861	5.31	0.94	4.36
CCTTACTGGTCAAGGTTATAGCACGGGTGGTACG	0.733	0.968	0.49	0.767	0.339	1.43	0.792	1.03	0.301	0.959	0.149	0.857	0.06	0.0641	1.25	1.12	0.519	1.01	0.942	2.02
AGTCAAAGTTCACTAGGTGACGTAAGATTCAGCT	5.44	5.36	3.15	3.09	0.835	5.06	7.82	7.04	3.81	6.5	3.75	6.05	1.29	0.955	3.29	4.22	2.57	3.34	1.67	4.87
ACTTACGGGTCAACGAGGTTATAGTACGCGTATA	6.84	5.12	1.1	4.53	0.951	5.76	5.66	5.72	2.24	4.29	3.12	4.22	1.99	1.76	2.88	5.39	4.31	5.61	1.04	4.13
TCATATAGGAAATACAGGTGAAAGTCGGCATCTA	1.36	1.32	0.335	1.27	0.00276	1.6	1.1	2.77	4.7	3.66	3.01	1.27	1.58	0.426	1.31	0.596	0.578	0.964	1.97	0.372
GGTTACGGGTCAAAGGTTATAGCATGAATAGAAT	7.96	5.86	0.937	5.95	0.466	7.09	11.1	9.43	8.67	10.2	3.06	6.69	1.77	1.31	2.81	6.3	0.489	8.27	1.03	4.72
ACTATTAGTTGACTTAGCGCAACCGATACGACGC	-0.246	-0.156	0.033	-0.0894	0.667	-0.285	0.811	0.137	0.148	0.0233	0.0649	0.107	1.97	1.39	-0.0684	-0.103	0.0644	-0.262	0.57	0.104
TCATATAGGTAAAAGGTGACAGTCGGTGTGGTAA	1.88	1.46	-0.178	1.61	0.00468	5.19	9.43	8.82	8.45	9.66	5.71	5.54	2.29	1.71	1.76	1.36	1.05	2.14	1.41	1.7
CGTCCAAGGTCAAGGTCATTGAAAGAGACTCGAA	7.9	6.06	2.42	5.26	1.4	6.18	6.59	6.7	3.18	5.62	3.44	5.03	0.777	-0.505	4.46	5.75	2.42	5.73	2.35	5.56
TCTTGTGGATCAAGCAGGTTAAGAAAGCCTGAGT	0.364	0.407	-0.212	0.444	-0.493	0.766	-0.54	1.07	2.27	1.58	1.46	0.177	-0.713	0.262	-0.187	0.422	0.248	0.506	-0.587	0.161
TAGCCTAGGTCATTCAGGGGCCAGTATAGAAAGC	4.58	3.73	0.785	3.2	0.97	3.78	1.97	2.59	0.55	1.45	1.64	2.89	-0.179	0.357	1.37	2.57	-0.0401	2.74	-0.372	3.79
CCAAGTTGGTCAAGGTCACACACGCTATAGGTAC	4.98	4.1	1.98	3.73	0.363	4.23	3.48	4.02	1.45	3.14	2.97	3.8	0.633	0.94	3.54	4.6	4.77	4.56	1.99	4.27
AGAATGAGGTTGTTAAGATCAGGGAATTGCGGTC	0.00995	0.0148	-0.0695	-0.0376	-0.0779	0.298	0.171	0.206	-0.197	-0.0831	0.255	-0.103	-0.954	-0.016	0.112	0.362	0.179	0.0989	-0.0651	0.173

From the supplement of paper PMC6555819
